Assay results published in PubChem BioAssay (NCATS).
Several values for one entry are separate records, joined by “and”; a condition that tells them apart may be missing. Identical values can stand only once. Results filed as inconclusive are left out. More than one record can exist for a structure, and the calls need not agree. Activity calls are given as the source filed them. Unless noted, calls come from the whole dose curve; as a rule, active = well fitted curve in either direction with a large enough effect (not every such curve was filed as active); inconclusive = small, poorly fitted or top-dose-only effect, or another doubt; inactive = flat fitted curve, though single readings scatter.

Tests used:
[1] = AP1 Signaling Pathway (AID 357); details: ME-180 AP-1-bla reporter, EGF-induced, beta-lactamase ratio, 5 h; series mostly up to 17.2 µM; note: % is set by controls: 0 for no effect and ±100 for the full control effect
How it was run: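 AP-1-bla ME-180 cells with beta-lactamase reporter under AP-1 response element, stimulated with EC50 EGF; compounds titrated, 5 hours at 37 degrees Celsius. CCF4 read at 460/530 nm ratio; positive and negative modulators judged by AC50.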

[2] = biological target: Cytochrome P450 1A2 (Homo sapiens) (UniProt P05177); experiment: p450-cyp1a2 (AID 410; calls by dose curve; note: potency is the fitted concentration of half-maximal effect;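 for activity change, negative = inhibition: -100% = full effect of reference inhibitor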); details: recombinant CYP1A2, luciferin-ME demethylation, luminescence; series mostly up to 25.6 µM
How it was run: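 Luminescent demethylation readout: Luciferin-ME (100uM, equal to Km) turned over by 20nM CYP1A2 for 60 min at room temperature after NADPH regeneration addition, following 10 min compound preincubation. Normalization used 57 uM furafylline as full inhibition.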

[3] = Stat Signaling Pathway (AID 446); details: ME-180 (cervical carcinoma) SIE beta-lactamase reporter, IL-6 stimulated, 5 h; series mostly up to 17.2 µM;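 note: ME-180 cervical cancer cells given 40 pM IL-6 alongside compound; SIE-controlled beta-lactamase reporter measured as 460/530 nm FRET emission ratio; % is set by controls: 0 for no effect and ±100 for the full control effect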
How it was run: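 Compound effects on IL-6-induced STAT reporter activity were measured in ME-180 cells. After overnight culture, cells were co-treated with 40 pM IL-6 for 5 hrs before beta-lactamase substrate loading at room temperature.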

[4] = biological target: Glucocorticoid receptor (Homo sapiens) (UniProt P04150); experiment: GR-GFP Redistribution (AID 450;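 active = compounds whose dose series gives a full or clear partial fitted curve of increased nuclear translocation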; note: potency is the fitted concentration of half-maximal effect); details: U2OS GR-GFP nuclear translocation, laser cytometry, 2 h
[5] = biological target: Glucocorticoid receptor (Homo sapiens) (UniProt P04150); experiment: GR-EFC Redistribution (AID 451; calls by dose curve; note: potency is the fitted concentration of half-maximal effect); details: CHO-K1 GR-EFC translocation, beta-gal luminescence, 2 h
How it was run: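 Translocation of GR-ED fusion to nuclear EA restores b-gal, read by luminescence after 1 h room-temperature detection. Engineered CHO-K1 biosensor cells, 1,000/well, exposed 2 h at 37 C to titrations up to 46 uM final.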

[6] = NFAT Signaling Pathway (AID 444); details: Jurkat NFAT-bla M1, carbachol, beta-lactamase ratio, 5 h;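 note: carbachol stimulus at about its EC50 of 1 µM final; % is set by controls: 0 for no effect and ±100 for the full control effect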
How it was run: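 Read-out: CCF4 FRET ratio (460 nm/530 nm) after 1 h RT dye loading, used for %activity and AC50 from titration series. Cells: Jurkat NFAT-β-lactamase/M1 line, treated with compound plus 1 uM carbachol for 5 h, 37 °C.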

[7] = Cell Viability - BJ (AID 421; calls by dose curve;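 note: potency is the fitted concentration of half-maximal effect; cells exposed to compound for 40 hours at 37 °C before readout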); details: BJ fibroblast viability, qHTS
How it was run: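 Luminescent ATP signal (CellTiter-Glo, 20 min at room temperature) served as the read-out of viable BJ cells after 40 hours of compound treatment. Responses were scaled between DMSO and 100 uM tamoxifen, and AC50 values were obtained by Hill modeling.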

[8] = Cell Viability - Hek293 (AID 427;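 active = compounds whose dose-response curve shows a full or clear partial loss of cell viability, called from curve shape rather than a numeric limit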;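 note: potency is the fitted concentration of half-maximal effect; cells exposed to compound for 40 hours at 37 °C before reading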); details: qHTS
How it was run: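 Luminescent ATP read-out (CellTiter-Glo, 20 min RT) after 40 hr compound exposure at 37 °C in complete medium. Signal normalized to DMSO (basal) and 100 uM tamoxifen (100% inhibition); concentration-response fitted with the standard Hill equation to give AC50.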

[9] = Cell Viability - HepG2 (AID 433; calls by dose curve;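 note: potency is the fitted concentration of half-maximal effect; potency for ATP loss meaning cytotoxicity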); details: qHTS
How it was run: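 HepG2 hepatocellular carcinoma cells (1500/well) were treated with compounds for 40 h at 37 °C in complete medium; intracellular ATP was read by CellTiter-Glo luminescence. Data were normalized to DMSO and 100 uM tamoxifen, and AC50 came from Hill fits.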

[10] = Cell Viability - MRC5 (AID 434; calls by dose curve;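 note: potency is the fitted concentration of half-maximal effect; cells exposed to compound for 40 hours at 37 °C; potency reflects cytotoxicity seen as loss of intracellular ATP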); details: MRC5 lung fibroblast viability, qHTS
How it was run: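 AC50 values come from Hill-equation fits of intracellular ATP loss, measured by CellTiter-Glo luminescence. Normal lung fibroblasts (MRC5) had 40 hr compound treatment at 37 C, normalized between DMSO and 100 uM tamoxifen.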

Sequence of Cytochrome P450 1A2 (Homo sapiens) (P05177 whole entry, looked up): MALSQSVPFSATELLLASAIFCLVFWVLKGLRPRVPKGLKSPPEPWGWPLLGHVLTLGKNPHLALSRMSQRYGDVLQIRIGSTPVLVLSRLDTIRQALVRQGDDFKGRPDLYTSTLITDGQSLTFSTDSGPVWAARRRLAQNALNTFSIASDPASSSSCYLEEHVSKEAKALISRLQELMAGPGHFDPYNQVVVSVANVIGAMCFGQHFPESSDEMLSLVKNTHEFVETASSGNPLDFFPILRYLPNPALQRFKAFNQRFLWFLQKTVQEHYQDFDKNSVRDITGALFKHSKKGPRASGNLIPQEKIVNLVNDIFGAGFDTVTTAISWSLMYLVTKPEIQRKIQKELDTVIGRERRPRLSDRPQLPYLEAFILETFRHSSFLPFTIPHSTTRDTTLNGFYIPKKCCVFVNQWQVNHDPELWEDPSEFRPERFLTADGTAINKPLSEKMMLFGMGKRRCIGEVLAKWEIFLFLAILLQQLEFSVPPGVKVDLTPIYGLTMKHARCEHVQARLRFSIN
Sequence of Glucocorticoid receptor (Homo sapiens) (P04150 whole entry, looked up, the tested form may be a part): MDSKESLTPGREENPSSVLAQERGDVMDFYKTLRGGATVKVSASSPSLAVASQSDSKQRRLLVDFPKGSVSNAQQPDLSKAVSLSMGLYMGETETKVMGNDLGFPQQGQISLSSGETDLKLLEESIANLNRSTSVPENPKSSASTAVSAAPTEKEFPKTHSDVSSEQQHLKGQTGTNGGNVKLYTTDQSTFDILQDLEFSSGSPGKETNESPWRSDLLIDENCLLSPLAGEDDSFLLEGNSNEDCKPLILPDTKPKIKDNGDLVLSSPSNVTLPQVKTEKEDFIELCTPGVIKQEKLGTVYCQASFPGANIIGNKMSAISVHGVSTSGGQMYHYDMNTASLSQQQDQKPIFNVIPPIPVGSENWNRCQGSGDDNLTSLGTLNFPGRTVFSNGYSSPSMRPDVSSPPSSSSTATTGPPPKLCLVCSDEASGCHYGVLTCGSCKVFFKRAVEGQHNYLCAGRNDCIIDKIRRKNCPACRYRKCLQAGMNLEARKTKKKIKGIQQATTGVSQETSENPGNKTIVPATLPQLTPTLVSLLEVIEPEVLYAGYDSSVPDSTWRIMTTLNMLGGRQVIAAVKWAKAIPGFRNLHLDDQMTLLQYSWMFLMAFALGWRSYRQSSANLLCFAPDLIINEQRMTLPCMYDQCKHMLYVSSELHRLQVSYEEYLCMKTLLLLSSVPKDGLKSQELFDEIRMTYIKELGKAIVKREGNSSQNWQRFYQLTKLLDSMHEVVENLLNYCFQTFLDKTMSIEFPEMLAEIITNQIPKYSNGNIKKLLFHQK

Cc1cc2cc3c(C)cc(=O)oc3c(C)c2o1
inactive: outcome [1]
active: Potency [2] 1 µM

Cc1cc(=O)oc2cc(O)ccc12
inactive: outcome [1] | outcome [3]
active: Potency [2] 3.98 µM

Cc1cc(C2CCCCC2)n(O)c(=O)c1
active: Potency [2] 15.8 µM
inactive: outcome [1] | outcome [3] | Potency [4] > 20.6 µM | Potency [5] > 20.6 µM

O=C(CCc1ccc(O)cc1)c1c(O)cc(O)cc1O
active: Potency [2] 6.31 µM and 2 µM
inactive: outcome [1] | activity change, negative = inhibition ([6]; at 38 µM (top of the series)) 9.49% | Potency [4] > 46 µM | Potency [5] > 46 µM

CCCc1cc(=O)[nH]c(=S)[nH]1
inactive: outcome [1] | Potency [2] | Potency [7] > 92 µM | Potency [8] > 92 µM | Potency [9] > 92 µM | Potency [10] > 92 µM | activity change, negative = inhibition ([6]; at 17.2 µM (top of the series)) -2.4% and 6.45% | outcome [3]

O=C(O)c1cc(=O)c2c(OCC(O)COc3cccc4oc(C(=O)O)cc(=O)c34)cccc2o1
inactive: outcome [1] | Potency [2] | activity change, negative = inhibition ([6]; at 17.2 µM (top of the series)) -1.1% and -27.1% | outcome [3]

Cc1ccc(C)c(OCCCC(C)(C)C(=O)O)c1
inactive: outcome [1] | Potency [7] > 92 µM | Potency [8] > 92 µM | Potency [9] > 92 µM | Potency [10] > 92 µM | activity change, negative = inhibition ([6]; at 17.2 µM (top of the series)) 0.602% and 17.8% | outcome [3]
active: Potency [2] 12.6 µM

Oc1ccc(-c2nc(-c3ccc(F)cc3)c(-c3ccncc3)[nH]2)cc1
inactive: outcome [1] | outcome [3] | Potency [4] > 46 µM | Potency [5] > 46 µM
active: Potency [2] 15.8 µM

O=c1cc(N2CCOCC2)oc2c(-c3ccccc3)cccc12
active: Potency [2] 1.58 µM and 200 nM
inactive: outcome [1] | activity change, negative = inhibition ([6]; at 38 µM (top of the series)) -14.3% | outcome [3] | Potency [4] > 46 µM | Potency [5] > 46 µM

NCCCCNCCCN
inactive: outcome [1] | activity change, negative = inhibition ([6]; at 38 µM (top of the series)) -4.2% | Potency [4] > 46 µM | Potency [5] > 46 µM
inactive and 31.6 µM (active): Potency [2]

O=C(O)c1cccnc1Nc1cccc(C(F)(F)F)c1
active: Potency [2] 10 µM and 5.01 µM
inactive: outcome [1] | activity change, negative = inhibition ([6]; at 17.2 µM (top of the series)) -16.9% and -24.7% | activity change, negative = inhibition ([6]; at 38 µM (top of the series)) 5.69% | outcome [3] | Potency [4] > 46 µM and > 20.6 µM | Potency [5] > 46 µM and > 20.6 µM

O=c1c(O)c(-c2ccc(O)cc2O)oc2cc(O)cc(O)c12
active: Potency [2] 12.6 µM
inactive: outcome [1] | activity change, negative = inhibition ([6]; at 17.2 µM (top of the series)) 10% | activity change, negative = inhibition ([6]; at 38 µM (top of the series)) 2.93% | Potency [4] > 46 µM and > 20.6 µM | Potency [5] > 46 µM

COc1c2occc2cc2ccc(=O)oc12
inactive: outcome [1] | Potency [7] > 92 µM | Potency [8] > 92 µM | Potency [9] > 92 µM | Potency [10] > 92 µM | activity change, negative = inhibition ([6]; at 17.2 µM (top of the series)) 0.388% | outcome [3] | Potency [4] > 20.6 µM | Potency [5] > 20.6 µM

CC1(C)C(=O)N(CCN2CCC(C(=O)c3ccc(F)cc3)CC2)c2ccccc21
inactive: outcome [1] | Potency [2] | activity change, negative = inhibition ([6]; at 38 µM (top of the series)) -22.8% | outcome [3] | Potency [4] > 46 µM | Potency [5] > 46 µM

Cc1c(OCC(F)(F)F)ccnc1CS(=O)c1nc2ccccc2[nH]1 (stereo not given)
active: Potency [2] 31.6 µM and 15.8 µM
inactive: outcome [1] | activity change, negative = inhibition ([6]; at 17.2 µM (top of the series)) -20.4% and -11.1% | activity change, negative = inhibition ([6]; at 38 µM (top of the series)) 0.241% | outcome [3] | Potency [4] > 46 µM and > 20.6 µM | Potency [5] > 46 µM and > 20.6 µM

CN1CCC(=C2c3ccccc3CCc3sccc32)CC1
inactive: Potency [2] | outcome [3]

CC(C)c1ccc2c(c1)c(SC(C)(C)C)c(CC(C)(C)C(=O)O)n2Cc1ccc(Cl)cc1
active: Potency [2] 25.1 µM and 31.6 µM
inactive: Potency [4] > 46 µM | Potency [5] > 46 µM

CC(C)Oc1ccc2c(=O)c(-c3ccccc3)coc2c1
inactive: outcome [1] | activity change, negative = inhibition ([6]; at 17.2 µM (top of the series)) 5.32% | outcome [3] | Potency [4] > 20.6 µM

O=c1ccc2ccc(O)c(O)c2o1
inactive: outcome [1] | activity change, negative = inhibition ([6]; at 38 µM (top of the series)) -9.14% | outcome [3] | Potency [4] > 46 µM | Potency [5] > 46 µM

N=C(N=C(N)N)N1CCOCC1
inactive: outcome [1] | activity change, negative = inhibition ([6]; at 17.2 µM (top of the series)) -6.61% | outcome [3] | Potency [4] > 20.6 µM and > 46 µM | Potency [5] > 20.6 µM and > 46 µM
